Fam108B inh: Fam108B inhibition, counter-screen for RBBP9 inhibitors. inhibition, % at 9.51 µM. AID 1947. hit rate 0.33% among 300,000. recombinant Fam108B, FP-Rh probe fluorescence polarization;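 active means inhibition above the screen mean inhibition plus 3 SD, computed separately per campaign, cut at about 18% in these data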;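 further: inhibitors lower polarization as less probe binds the enzyme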
LYPLA1 inh: counter-screen for PME1 inhibitors: inhibitors of human LYPLA1; hit rate 0.16% among 320,000; O75608; recombinant LYPLA1, FP-Rh probe fluorescence polarization; inhibition, % at 5.9 µM; AID 2174;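 active means inhibition above the mean of all tested compounds plus 3 SD, set per campaign, cut at about 14% in these data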;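 further: inhibitors block serine hydrolase probe labeling of LYPLA1 so polarization falls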
PREPL inhibitor: human PREPL enzyme inhibition; recombinant PREPL, fluorescence polarization activity-based probe; Q4J6C6; hit rate 0.68% among 320,000; inhibition, % at 5.96 µM; in the data active means inhibition above about 43%
GSTO1 inh: blocks human GSTO1 in RBBP9 counter-screen. recombinant GSTO1, activity-based probe fluorescence polarization. inhibition, % at 5.96 µM. hit rate 1.1% among 300,000. AID 1974;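 active means inhibition above the campaign mean inhibition plus 3 SD, cut at about 35% in these data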
LYPLA2 inh: LYPLA2 (human) inhibition in PME1 counter-screen; recombinant LYPLA2, FP-Rh probe fluorescence polarization; hit rate 0.38% among 320,000; inhibition, % at 5.9 µM; O95372;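 active means inhibition above the screen-wide mean plus 3 SD, limit set per campaign, cut at about 26% in these data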
PME-1 primary: PME-1 (human) inhibition. Q9Y570. inhibition, % at 5.9 µM. recombinant PME-1, FP-Rh probe fluorescence polarization. hit rate 0.53% among 320,000;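 active means inhibition above the campaign mean of all compounds plus 3 SD, cut at about 26% in these data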;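 further: competitive labeling of PME-1 active site by serine hydrolase directed probe; inhibitors block probe labeling so polarization falls and inhibition rises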
Target sequence (Q9Y570 whole entry, looked up): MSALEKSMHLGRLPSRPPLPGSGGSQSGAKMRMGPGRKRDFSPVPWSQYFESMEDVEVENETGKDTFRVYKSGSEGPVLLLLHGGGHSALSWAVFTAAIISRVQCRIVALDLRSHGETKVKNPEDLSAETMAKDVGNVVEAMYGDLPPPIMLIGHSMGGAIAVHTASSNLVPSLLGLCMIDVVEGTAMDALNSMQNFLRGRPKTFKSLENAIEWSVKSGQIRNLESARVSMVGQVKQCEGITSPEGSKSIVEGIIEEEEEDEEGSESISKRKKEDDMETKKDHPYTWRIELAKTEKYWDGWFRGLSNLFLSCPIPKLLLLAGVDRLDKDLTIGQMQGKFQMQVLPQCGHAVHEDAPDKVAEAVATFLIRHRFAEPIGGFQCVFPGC
GSTO1 inh conf: GSTO1 (human) inhibition, confirmation | recombinant GSTO1, probe fluorescence polarization | hit rate 54% among 2,400 | shares compounds with GSTO1 inh | inhibition, % at 5.96 µM;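 active means inhibition above the primary screen's cutoff, its mean inhibition plus 3 SD, cut at about 35% in these data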;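 further: loss of polarization as inhibitors block binding of rhodamine sulfonate ester activity probe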
GSTO1 ABPP inh: blocks recombinant human glutathione S-transferase omega 1. shares compounds with GSTO1 inh. recombinant GSTO1, gel ABPP SE-Rh probe fluorescence. inhibition, % at 1 µM. hit rate 30% among 130. AID 463110;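 active means inhibition of the enzyme GSTO1 above about 75%, limit read from the data; inactive means inhibition below that limit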
Each line names hits and unclear results; the compound was inactive in the other large screens (follow-up assays come after a bar, where shown). Only some compounds are listed: those with a hit (about 2% of all), similar ones and a draw of the others.

COc1cc(S(=O)(=O)N(Cc2cccnc2)Cc2ccco2)ccc1-n1cnnn1	GSTO1 inh 39.6 | GSTO1 inh conf inactive
CCC(CC)C(=O)N1CC(=O)Nc2ccc(F)cc2C1c1ccc(F)cc1 (centres undefined)	none
CCOc1ccc(S(=O)(=O)Nc2cc(Sc3ncn[nH]3)c3oc(=O)sc3c2)cc1	GSTO1 inh 47 | GSTO1 inh conf inactive
Cn1cc(C(=O)c2ccc(Cl)cc2Cl)cc1C(=O)N/N=C(\N)COc1cccc(C(F)(F)F)c1	none
COc1ccc(N2CCN(C(=S)Nc3ccccc3)CC2)cc1	none
O=C1C(Cl)=C(Nc2ccccc2)C(=O)c2ccccc21	GSTO1 inh 101.8 | GSTO1 inh conf 89.7
COC(=O)Cc1c(C)[nH]n(-c2cc(Cl)cc(Cl)c2)c1=O	GSTO1 inh 46.7 | GSTO1 inh conf inactive
O=S(=O)(c1ccccc1)N(CC1CO1)c1cccc2ccccc12 (centres undefined)	GSTO1 inh 75.1 | GSTO1 inh conf 90.1 | GSTO1 ABPP inh inactive
CC(C)NC1=C(Cl)C(=O)c2ccccc2C1=O	GSTO1 inh 64.9 | GSTO1 inh conf inactive
CCCCC[n+]1ccn(C2=C([O-])c3ccccc3C(=O)/C2=N\S(=O)(=O)c2ccccc2)c1	GSTO1 inh 75 | GSTO1 inh conf 59
O=C(O)c1ccc(NC2=C(Cl)C(=O)c3ccccc3C2=O)cc1	GSTO1 inh 79.1 | GSTO1 inh conf 48.8
O=C(OCC(=O)N1CCCCC1)c1cc(NS(=O)(=O)c2ccc(Cl)c([N+](=O)[O-])c2)ccc1O	GSTO1 inh 51 | GSTO1 inh conf 56
CCOC(=O)C1(Cc2ccccc2)CCN(Cc2cc(OC)c3c(c2)OCO3)CC1	none
Cc1ccccc1-n1ncc2c([N+](=O)[O-])cc([N+](=O)[O-])cc21	GSTO1 inh 39 | GSTO1 inh conf inactive
COc1cc(CNc2ccc(N3CCCC3)cc2)ccc1OCc1ccccc1F	GSTO1 inh 46 | GSTO1 inh conf 35
O=C(O)c1cc(-c2ccco2)nc2ccccc12	none
Cc1ccc(S(=O)(=O)N(CC2CO2)c2cccc([N+](=O)[O-])c2)cc1 (centres undefined)	GSTO1 inh 96.7 | GSTO1 inh conf 96.6 | GSTO1 ABPP inh inactive
Cc1ncc(CO)c(/C=N/NC(=S)Nc2cccc(Cl)c2)c1O	none
COc1ccc(N(CC(O)CN2CCOCC2)S(=O)(=O)c2ccc(C)cc2)cc1 (centres undefined)	none
Cc1ccc(NC(=O)COC(=O)c2c(C)nn(-c3ccccc3)c2C)cc1	none (no result: Fam108B inh, GSTO1 inh)
COCCCNC1=C(Cl)C(=O)c2ccccc2C1=O	GSTO1 inh 48 | GSTO1 inh conf inactive
O=C(Nc1ccc(C(F)(F)F)cc1)C1=NN(C2CCS(=O)(=O)C2)C(=O)CC1 (centres undefined)	none (no result: Fam108B inh, GSTO1 inh)
O=c1cc(CCl)nc2sc3ccccc3n12	GSTO1 inh 89 | GSTO1 inh conf 100 | GSTO1 ABPP inh 87
COCC(C)NS(=O)(=O)c1ccc(C(=O)NCCCn2ccc3ccccc32)cc1 (centres undefined)	none
Cc1ccccc1C(=O)NC1CCN(CC(=O)NC2CCCCC2)CC1	none
COc1ccc2sc(-c3ccc(SC)cc3)c(/C=C/c3ccc(OC)c(OC)c3)c2c1	none (no result: Fam108B inh, LYPLA1 inh, GSTO1 inh, LYPLA2 inh, PME-1 primary)
COc1ccc(S(=O)(=O)N2CCN(c3ccccc3OC)CC2)cc1C(=O)N1CCCCC1	none
COc1ccc([C@@H]2CC(=O)c3c(O)cc(O)cc3O2)cc1O	none
CCOC(=O)CSc1nc2cc3c(cc2cc1C#N)OCO3	none
CC(C)[n+]1ccn(C2=C([O-])c3ccccc3C(=O)/C2=N\S(=O)(=O)c2ccccc2)c1	GSTO1 inh 61 | GSTO1 inh conf 57
O=C(NC1(O)C(=O)c2ccccc2C1=O)c1ccc(C(F)(F)F)cc1	GSTO1 inh 84.2 | GSTO1 inh conf 77.5
C#CCOCCOCCOCCNc1nc(N2CCN(C(=O)CCCCCCCCCCNC(=O)[C@H](CCC(=O)O)n3cc(CCCCCN)nn3)CC2)nc(N2CCN(C(=O)CCCCCCCCCCNC(=O)[C@@H]([C@H](C)O)n3cc(C)nn3)CC2)n1	none

Compound activity (PubChem BioAssay)
